This passage reports outcome results from the GenesisPotency data set.

Screen size: about 110 compounds; fewer than 10 were called active.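 The calls were made as follows: active = EC50 at or below 33 microM; inactive = the rest.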 The list is a sample of the results. Entries with a potency or affinity are not part of this list.

The target in this assay is Ammonium transporter MEP2, Saccharomyces cerevisiae (strain ATCC 204508 / S288c) (UniProt P41948). Nature of the assay: yeast MEP2-GFP fusion level changes, TOR pathway – flow cytometry, KU SAR set, S. cerevisiae, dose response (AID 488801).
Ammonium transporter MEP2, Saccharomyces cerevisiae (strain ATCC 204508 / S288c), sequence (P41948 whole entry, the tested form may be a part): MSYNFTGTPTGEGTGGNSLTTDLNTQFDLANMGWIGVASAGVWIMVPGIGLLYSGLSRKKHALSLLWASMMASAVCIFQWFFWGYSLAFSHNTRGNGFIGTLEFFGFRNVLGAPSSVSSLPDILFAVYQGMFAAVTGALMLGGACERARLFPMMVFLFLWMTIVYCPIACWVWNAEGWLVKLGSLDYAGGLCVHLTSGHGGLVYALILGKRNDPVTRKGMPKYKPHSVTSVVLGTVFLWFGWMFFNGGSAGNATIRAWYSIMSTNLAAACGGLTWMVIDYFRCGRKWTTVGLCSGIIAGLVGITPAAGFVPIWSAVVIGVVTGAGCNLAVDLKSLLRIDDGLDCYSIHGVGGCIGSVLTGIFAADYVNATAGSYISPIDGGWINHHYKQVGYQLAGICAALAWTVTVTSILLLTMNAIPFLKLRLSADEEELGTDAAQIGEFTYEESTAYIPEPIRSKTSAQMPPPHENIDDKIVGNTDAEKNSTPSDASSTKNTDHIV
`O=[N+]([O-])c1ccc(O)c2ncccc12`: the result was inactive. Under `CC(C)(C)c1ccc(NC(=O)COC(=O)c2ccc([N+](=O)[O-])s2)cc1` stands “inactive”. Under `Nc1nc(NCc2ccco2)nc(Nc2cccc(F)c2)c1[N+](=O)[O-]` stands “inactive”; under `CC(C)(C)C(=O)NC(=S)NNC(=O)c1ccc(-c2ccccc2)cc1`, “inactive”.

On to `Nc1nc(Nc2ccccc2F)nc(Nc2cccc(F)c2)c1[N+](=O)[O-]`, for which the compound was classed as inactive. Under `CCC(C)Nc1nc(N)c([N+](=O)[O-])c(Nc2cccc(F)c2)n1` (stereo not drawn) stands “inactive”. To `CNc1nc(N)c([N+](=O)[O-])c(NCc2ccccc2)n1` belongs “inactive”. As for `CNc1nc(N)c([N+](=O)[O-])c(Nc2cc(OC)ccc2OC)n1`, the compound was classed as inactive.

With `O=C(CCc1ccccc1)NNC(=S)NC(=O)c1ccccc1`, the result was inactive.

For the compound `CC(Oc1ccc(Cl)cc1)C(=O)NNC(=S)NC(=O)c1ccco1` (stereo not drawn), the result was inactive. To `O=[N+]([O-])c1cc(O)c2ncccc2c1` belongs “inactive”. Under `Cc1ccc2nc(Cl)c3nnnn3c2c1` stands “inactive”; under `Cc1nn2c(-c3ccncc3)nnc2c2ccccc12`, “inactive”.
